# Test results taken from PubChem BioAssay (Tox21).
# Active and inactive are the calls of the source. Calls follow the shape of the dose curve; as a rule, active = well fitted activation curve with a large enough effect in the repeat runs; inconclusive = weak or mixed curves; inactive = flat fitted curve, though single readings scatter.
# Target: KiSS-1 receptor (Homo sapiens) (UniProt Q969F8)
# Test: Human kisspeptin (KISS1R) small molecule agonists, calcium flux assay in KISS1R-HEK293 cells (AID 1920064)
# Conditions: KISS1R-HEK293, calcium flux fluorescence, agonist; series mostly up to 76.8 µM
# Text: National Center for Advancing Translational Sciences [NCATS]
# Division of Preclinical Innovation [DPI]
# U.S. Environmental Protection Agency [EPA]
# National Institutes of Environmental Health Sciences [NIEHS]
# National Toxicology Program [NTP]
# U.S. Food and Drug Administration [FDA]
# Kisspeptin and its receptor KISS1R play key roles in mammalian reproduction due to their involvement in the onset of puberty and control of the hypothalamic-pituitary-gonadal axis such as regulates GnRH release from the hypothalamus. The kisspeptin/KISS1R system also plays a direct role in peripheral organs (including the ovary, testis, uterus, and placenta) and is implicated in reproductive diseases such as miscarriage and polycystic ovary syndrome (PCOS). Abnormal KISS1R activity is associated with abnormal puberty, infertility, endometriosis, and hormone-dependent tumors. The KISS1 receptor (KISS1R, also called GPR54), a G-protein-coupled receptor (GPCR), acts (through phospholipase C) to increase intracellular inositol trisphosphate and then release intracellular calcium stores. Cell-based KISS1R-HEK293 assay is using HEK293 cells that have been genetically engineered to express the human KISS1R, which activity can be measured by calcium signaling. A compound/drug can activate (agonist) KISS1R that can be monitored by levels of intracellular calcium.
# KISS1R-HEK293 cells developed by Codex Corp contain human KISS1R gene, which was stably integrated into HEK 293 cells. The compound activation can be detected by fluorescence intensity via calcium flux assay. This cell line has been used to screen the Tox21 10K compound library to identify agonists of KISS1R.
# KISS1R-Hek293 cells were dispensed at 1500 cells/4uL/well in 1536-well black wall/clear bottom plates using a multidrop dispenser. After the assay plates were incubated at a 37 C/5% CO2 incubator for 18 hours, 4 microL of Calcium Dye Solution was added to each well. The plates were incubated at 37 C for 1 hour. And then 23 nL of compounds dissolved in DMSO, positive controls, or DMSO only was transferred to the assay plate by a pin tool station. The fluorescence intensity in the plates was measured using FDSS 7000EX kinetic plate reader with a filter set of Ex/Em=480/540 for 3 min at 1 sec intervals. Each test compound was measured at 15 concentrations and in triplicates.
# % is scaled to controls: 0 for no effect and ±100 for the full control effect.
# Chain of KiSS-1 receptor (Homo sapiens) (Q969F8 whole entry, looked up): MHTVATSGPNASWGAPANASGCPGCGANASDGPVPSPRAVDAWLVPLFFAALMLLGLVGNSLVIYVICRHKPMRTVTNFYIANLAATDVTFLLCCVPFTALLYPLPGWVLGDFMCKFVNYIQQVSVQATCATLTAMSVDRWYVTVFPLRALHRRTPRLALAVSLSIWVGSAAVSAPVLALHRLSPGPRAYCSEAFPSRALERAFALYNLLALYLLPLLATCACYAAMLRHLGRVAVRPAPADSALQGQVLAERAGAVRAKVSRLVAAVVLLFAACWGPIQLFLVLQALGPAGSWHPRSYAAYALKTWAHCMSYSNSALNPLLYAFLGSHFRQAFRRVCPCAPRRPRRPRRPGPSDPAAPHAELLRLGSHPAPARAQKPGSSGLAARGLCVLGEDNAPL
Structure (SMILES),outcome,activation
CN=C(NC#N)NCCSCc1csc(N=C(N)N)n1,inactive,
CNS(=O)(=O)Cc1ccc2[nH]cc(CCN(C)C)c2c1,inactive,
Nc1ccccc1O,inactive,
C=CCCCCCCCCC(=O)OCC,inactive,
CCO[Si](CCCCl)(OCC)OCC,inactive,
Cc1cccn2c(=O)c(-c3nnn[nH]3)cnc12,,0.024% [at 15.8 µM] (inactive)
Cc1cc(O)ccc1N,inactive,
O=S1(=O)c2cccc3cccc(c23)N1CCCN1CCN(c2ccc(F)cc2)CC1,inactive,
CCOC(=O)N1CCC(Nc2ccc(Cl)cc2N)CC1,inactive,
C=CCSCC1Nc2cc(Cl)c(S(N)(=O)=O)cc2S(=O)(=O)N1 (stereo not given),inactive,
COc1ccc(C(=O)Nc2nc3ccccc3c(NCc3ccccc3)c2C#N)cc1,inactive,
CC1=C2[C@H](/C=C(\C)C(=O)O)CC[C@@H](C)[C@H]2CC1,inactive,
CC(C)(c1cc(Br)c(OCCO)c(Br)c1)c1cc(Br)c(OCCO)c(Br)c1,inactive,
O=C(CCCCCCCCc1cccnc1)N1CCC(C=C(c2ccccc2)c2ccccc2)CC1,inactive,
O=C(O)c1ccc(Cl)c(Cl)c1,inactive,
CCCCCCCCOS(=O)(=O)O,inactive,
Cc1cc(N)c2cc(NC(=O)Nc3ccc4nc(C)cc(N)c4c3)ccc2n1,inactive,
CCCCCCCCCCCCC,inactive,
COC(=O)C1=C(C)NC(C)=C(C(=O)OCCN2CCN(C(c3ccccc3)c3ccccc3)CC2)C1c1cccc([N+](=O)[O-])c1 (stereo not given),inactive,
CCN(CC)CCOc1ccccc1C(=O)CCc1ccccc1,inactive,

Structure (SMILES),outcome,activation
CCCCN1C=CN(C)C1,,2.8% [at 15.8 µM] (inactive)
CCCCCCCCSCc1cc(C)c(O)c(CSCCCCCCCC)c1,inactive,
CCCN(CCC)CCc1cccc2c1CC(=O)N2,inactive,
O=Cc1ccccc1[N+](=O)[O-],inactive,
N#CCC(=O)NN,inactive,
CC1(C)S[C@@H]2[C@H](NC(=O)C(C(=O)O)c3ccccc3)C(=O)N2[C@H]1C(=O)O (stereo not given in full),inactive,
CC[C@H](NC(=O)c1cc(F)ccc1NS(=O)(=O)c1cccc2cccnc12)c1ccccc1,inactive,
NC(=O)COCCN1CCN(C(c2ccccc2)c2ccc(Cl)cc2)CC1 (stereo not given),inactive,
CC(COC(C)(C)C)OCCCO (stereo not given),inactive,
CCOC(=O)C1=NN(c2ccc(Cl)cc2Cl)C(C)(C(=O)OCC)C1 (stereo not given),inactive,
O=C1CC2(CCCC2)CC(=O)N1CCNCC1COc2ccccc2O1 (stereo not given),inactive,
CCC(CC)C(=O)O,inactive,
CCCCc1ccc(N)cc1,inactive,
CCCCCCCCCCCCCCCCOS(=O)(=O)O,inactive,
O=C(OCC1CO1)C1CCCCC1C(=O)OCC1CO1 (stereo not given),inactive,
O=C(O)CCC(=O)OC[C@@H](NC(=O)C(Cl)Cl)[C@H](O)c1ccc([N+](=O)[O-])cc1,inactive,
Cc1c(C)c([N+](=O)[O-])c(C(C)(C)C)c([N+](=O)[O-])c1C,inactive,
Cc1cc(C)n(CO)n1,inactive,
C=C[Si](C)(C)O[Si](C)(C)C=C,inactive,
CC(=O)c1c(C)cc(C(C)(C)C)cc1C,inactive,
